Only a selection was taken, and the strongest signals are over-represented in it overall.
What was measured:
Experiment in all cases: glycan array binding signal (z-score within array); higher = stronger binding
Details in all cases: glycan notation: IUPAC condensed, linker removed
[1] = molecular target: Gal(b1-4)GlcNAc(b1-3)Gal(b1-4)GlcNAc(b1-3)Gal(b1-4)GlcNAc(b1-2)[Gal(b1-4)GlcNAc(b1-3)Gal(b1-4)GlcNAc(b1-3)Gal(b1-4)GlcNAc(b1-6)]Man(a1-6)[Gal(b1-4)GlcNAc(b1-3)Gal(b1-4)GlcNAc(b1-3)Gal(b1-4)GlcNAc(b1-2)Man(a1-3)]Man(b1-4)GlcNAc(b1-4)[Fuc(a1-6)]GlcNAc
Method in brief: (§1)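 Glycan array binding is given as a within-array Z-score, which can be read as non-binding when negative. The arrays, 3228 of them, came from the Consortium for Functional Glycomics database and were retained only where the protein sequence was available. Z-scores were averaged across arrays of the same protein sequence at different concentrations or buffers and across linkers.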

[2] = molecular target: Gal(b1-4)GlcNAc(b1-3)Gal(b1-4)GlcNAc(b1-3)Gal(b1-4)GlcNAc(b1-3)Gal(b1-4)GlcNAc(b1-2)[Gal(b1-4)GlcNAc(b1-3)Gal(b1-4)GlcNAc(b1-3)Gal(b1-4)GlcNAc(b1-3)Gal(b1-4)GlcNAc(b1-6)]Man(a1-6)[Gal(b1-4)GlcNAc(b1-3)Gal(b1-4)GlcNAc(b1-3)Gal(b1-4)GlcNAc(b1-3)Gal(b1-4)GlcNAc(b1-2)Man(a1-3)]Man(b1-4)GlcNAc(b1-4)[Fuc(a1-6)]GlcNAc
Method in brief: as §1

[3] = molecular target: Gal(b1-4)GlcNAc(b1-3)Gal(b1-4)GlcNAc(b1-3)Gal(b1-4)GlcNAc(b1-3)Gal(b1-4)GlcNAc(b1-3)Gal(b1-4)GlcNAc(b1-2)[Gal(b1-4)GlcNAc(b1-3)Gal(b1-4)GlcNAc(b1-3)Gal(b1-4)GlcNAc(b1-3)Gal(b1-4)GlcNAc(b1-3)Gal(b1-4)GlcNAc(b1-6)]Man(a1-6)[Gal(b1-4)GlcNAc(b1-3)Gal(b1-4)GlcNAc(b1-3)Gal(b1-4)GlcNAc(b1-3)Gal(b1-4)GlcNAc(b1-3)Gal(b1-4)GlcNAc(b1-2)Man(a1-3)]Man(b1-4)GlcNAc(b1-4)[Fuc(a1-6)]GlcNAc
Method in brief: as §1

[4] = molecular target: Gal3S(b1-4)Glc
Method in brief: as §1

[5] = molecular target: Gal3S(b1-4)[Fuc(a1-3)]Glc6S
Method in brief: as §1

[6] = molecular target: Gal6S(b1-4)Glc
Method in brief: as §1

[7] = molecular target: GalNAc3S(b1-4)GlcNAc
Method in brief: as §1

[8] = molecular target: GlcNAc(b1-3)Gal(b1-4)GlcNAc(b1-2)Man(a1-3)[GlcNAc(b1-3)Gal(b1-4)GlcNAc(b1-2)Man(a1-6)]Man(b1-4)GlcNAc(b1-4)GlcNAc
Method in brief: as §1

[9] = molecular target: GlcNAc(b1-3)GalNAc
Method in brief: as §1

[10] = molecular target: Man(a1-3)[Man(a1-6)]Man(b1-4)GlcNAc(b1-4)[Fuc(a1-6)]GlcNAc
Method in brief: as §1

[11] = molecular target: Neu5Ac(a2-3)Gal(b1-3)GlcNAc(b1-2)Man(a1-3)[GlcNAc(b1-4)][Neu5Ac(a2-3)Gal(b1-3)GlcNAc(b1-2)Man(a1-6)]Man(b1-4)GlcNAc(b1-4)GlcNAc
Method in brief: as §1

[12] = molecular target: Neu5Ac(a2-3)Gal(b1-3)GlcNAc(b1-4)Gal(b1-4)Glc
Method in brief: as §1

[13] = molecular target: Neu5Ac(a2-3)Gal(b1-4)GlcNAc(b1-2)Man(a1-3)[Neu5Ac(a2-6)Gal(b1-4)GlcNAc(b1-2)Man(a1-6)]Man(b1-4)GlcNAc(b1-4)GlcNAc
Method in brief: as §1

[14] = molecular target: Neu5Ac(a2-3)Gal(b1-4)GlcNAc(b1-2)[Neu5Ac(a2-3)Gal(b1-4)GlcNAc(b1-6)]Man(a1-6)[Neu5Ac(a2-3)Gal(b1-4)GlcNAc(b1-2)Man(a1-3)][GlcNAc(b1-4)]Man(b1-4)GlcNAc(b1-4)GlcNAc
Method in brief: as §1

[15] = molecular target: Neu5Ac(a2-3)Gal(b1-4)GlcNAc(b1-3)Gal(b1-4)GlcNAc(b1-3)Gal(b1-4)GlcNAc
Method in brief: as §1

[16] = molecular target: Neu5Ac(a2-3)Gal(b1-4)[Fuc(a1-3)]GlcNAc(b1-2)Man
Method in brief: as §1

[17] = molecular target: Neu5Ac(a2-3)GalNAc(b1-4)GlcNAc
Method in brief: as §1

[18] = molecular target: Neu5Ac(a2-6)Gal
Method in brief: as §1

[19] = molecular target: Neu5Ac(a2-6)Gal(b1-4)GlcNAc(b1-2)Man(a1-3)[GlcNAc(b1-4)][Neu5Ac(a2-6)Gal(b1-4)GlcNAc(b1-2)Man(a1-6)]Man(b1-4)GlcNAc(b1-4)GlcNAc
Method in brief: as §1

[20] = molecular target: Neu5Ac9Ac(a2-6)Gal(b1-4)GlcNAc
Method in brief: as §1

[21] = molecular target: Neu5Gc(a2-3)Gal(b1-4)GlcNAc
Method in brief: as §1

[22] = molecular target: Neu5Gc(a2-6)GalNAc
Method in brief: as §1

[23] = molecular target: Neu5Gc(a2-8)Neu5Gc(a2-6)Gal(b1-4)GlcNAc
Method in brief: as §1

[24] = molecular target: Neu5Gc(b2-6)Gal(b1-4)GlcNAc
Method in brief: as §1

B1: AntigenI/IIC123 (Streptococcus mutans), C9E3B4 (protein)
chain: MASMTGGQQMGRIHFHYFKLAVQPQVNKEIRNNNDINIDRTLVAKQSVVKFQLKTADLPAGRDETTSFVLVDPLPSGYQFNPEATKAASPGFDVTYDNATNTVTFKATAATLATFNADLTKSVATIYPTVVGQVLNDGATYKNNFTLTVNDAYGIKSNVVRVTTPGKPNDPDNPNNNYIKPTKVNKNENGVVIDGKTVLAGSTNYYELTWDLDQYKNDRSSADTIQKGFYYVDDYPEEALELRQDLVKITDANGNEVTGVSVDNYTNLEAAPQEIRDVLSKAGIRPKGAFQIFRADNPREFYDTYVKTGIDLKIVSPMVVKKQMGQTGGSYENQAYQIDFGNGYASNIIINNVPKINPKKDVTLTLDPADTNNVDGQTIPLNTVFNYRLIGGIIPADHSEELFEYNFYDDYDQTGDHYTGQYKVFAKVDITFKDGSIIKSGAELTQYTTAEVDTAKGAITIKFKEAFLRSVSIDSAFQAESYIQMKRIAVGTFENTYINTVNGVTYSSLEHHHHHH
glycan array binding signal (z-score) [1]: 3.08 | glycan array binding signal (z-score) [2]: 2.31 | glycan array binding signal (z-score) [3]: 4.43 | glycan array binding signal (z-score) [4]: -0.499 | glycan array binding signal (z-score) [5]: 2.84 | glycan array binding signal (z-score) [6]: -0.033 | glycan array binding signal (z-score) [7]: -1.45 | glycan array binding signal (z-score) [8]: 0.67 | glycan array binding signal (z-score) [9]: -0.207 | glycan array binding signal (z-score) [10]: -0.768 | glycan array binding signal (z-score) [11]: 0.141 | glycan array binding signal (z-score) [12]: -0.775 | glycan array binding signal (z-score) [13]: -0.814 | glycan array binding signal (z-score) [14]: -1.1 | glycan array binding signal (z-score) [15]: -0.469 | glycan array binding signal (z-score) [16]: -0.89 | glycan array binding signal (z-score) [17]: 0.443 | glycan array binding signal (z-score) [18]: 4.55 | glycan array binding signal (z-score) [19]: -0.868 | glycan array binding signal (z-score) [20]: -1.27 | glycan array binding signal (z-score) [21]: -1.14 | glycan array binding signal (z-score) [22]: -0.987 | glycan array binding signal (z-score) [23]: -0.326 | glycan array binding signal (z-score) [24]: -0.257

Source: the supplement of paper PMC8728848
